In PubChem BioAssay (NCI):
This is part of a sample that, as a whole, favours compounds with a hit. Of some 83,000 tested, about 20% had one in any assay.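 Method: cells in 96-well plates; compound added at one concentration; 48 h incubation; percent growth measured; values under 10 scored active.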 Active and inactive are the calls of the source.

How the values were obtained:
Experiment in all cases: NCI-60 one-dose screen, 48 h (100 = growth as untreated, 0 = no growth, -100 = all killed)
Conditions in all cases: 10 µM unless noted
[1] = system: T-47D breast
[2] = system: BT-549 breast
[3] = system: MDA-MB-435 melanoma
[4] = system: SW-620 colon
[5] = system: MCF7 breast
[6] = system: HCT-116 colon
[7] = system: HCC-2998 colon
[8] = system: KM12 colon

Measured: growth

COc1ccc(C2CC(c3cccc(Nc4ccncc4)c3)=NN2c2ccc(Cl)cc2)cc1 (stereo not drawn)
inactive: [1] 65.7% | [2] 105% | [6] 108%
active: [3] -85.4% | [4] -89.4% | [5] -16.8% | [7] -13.5% | [8] -72.1%

CC(=O)c1cc2c(N)c(C(=O)Nc3cncc4ccccc34)sc2nc1C
inactive: [1] 93.8% | [2] 105% | [3] 43.6% | [4] 103% | [5] 91.6% | [6] 101% | [7] 106% | [8] 94.3%

COc1ccc(-c2cnc(N)nc2-c2ccc(OC)cc2O)cc1
inactive: [1] 93.7% | [2] 115% | [3] 101% | [4] 95.7% | [5] 95.4% | [6] 80.4% | [7] 103% | [8] 45.5%

Clc1cc(Cl)cc(N2N=C(c3cccc(Nc4ccncc4)c3)CC2c2ccc(Br)cc2)c1 (stereo not drawn)
inactive: [1] 81.1% | [2] 112% | [6] 108%
active: [3] -14.7% | [4] -72.1% | [5] -46.4% | [7] -39.9% | [8] -34.3%

CCCCCCCCCCCCCCCC(=O)OC[C@@]1(O)C[C@@]23CC[C@@H]4C(C)(C)[C@H](O)CC[C@@]4(C)[C@@H]2CC[C@H]1C3
inactive: [1] 98.1% | [2] 91.5% | [3] 108% | [4] 110% | [5] 97% | [7] 107% | [8] 108%
active: [6] -67%

CCOC(=O)N1CCc2c(sc3nc4nc[nH]n4c(=O)c23)C1
inactive: [1] 88.9% | [2] 95.8% | [3] 103% | [4] 102% | [5] 93.5% | [6] 95.7% | [7] 98.6% | [8] 97.1%

CCCCOc1ccc(/C=N/Nc2cc(C)nc3ccc(Cl)cc23)cc1
active: [3] -85.2% | [4] -58.3% | [5] -70.8% | [6] -68% | [7] -71.1% | [8] -76.6%
inactive: [1] 21.5% | [2] 96.6%

COc1ccc(NC(=O)c2sc3nc(C)c(C(O)c4ccc(OC)cc4)cc3c2N)cc1 (stereo not drawn)
active: [3] -2.11%
inactive: [1] 56.8% | [2] 28.8% | [4] 33.8% | [5] 13.7% | [6] 15.3% | [7] 20.4% | [8] 20.7%

Cc1c(C2=CCCCC2)c2ccccn2c1C(=O)c1cccc(S(=O)(=O)N2CCOCC2)c1
inactive: [1] 79.3% | [2] 54.8% | [3] 62.5% | [4] 98.2% | [5] 93.4% | [6] 43% | [7] 82.2% | [8] 72.3%

O=C1CCCCCCCCC(O)C(O)CCCC(c2cccs2)O1 (stereo not drawn)
inactive: [1] 71.8% | [2] 122% | [3] 99.3% | [4] 103% | [5] 95.9% | [6] 89.8% | [7] 118% | [8] 100%

COc1ccccc1OCC(=O)N1CCCCCC1
inactive: [1] 103% | [2] 129% | [3] 101% | [4] 100% | [5] 92.8% | [6] 123% | [7] 108% | [8] 97.3%

C=C(C)[C@@H]1CC[C@]2(C(=O)NCCCN(CCC#N)CCC#N)CC[C@]3(C)[C@H](CC[C@@H]4[C@@]5(C)CCC(=O)C(C)(C)[C@@H]5CC[C@]43C)[C@@H]12
inactive: [1] 102% | [2] 95.5% | [3] 105% | [4] 101% | [5] 92.8% | [6] 97.3% | [7] 108% | [8] 104%

COc1ccc(/C=N/NC(=O)c2cccc3cc[nH]c23)cc1O
inactive: [1] 41.4% | [2] 55.9% | [4] 29.8% | [6] 21.8% | [7] 55.4% | [8] 29.8%
active: [3] -21.4% | [5] 8.85%

COc1ccc(-c2ncc(-c3ccccc3)[nH]2)cc1OC
inactive: [1] 102% | [2] 240% | [3] 104% | [4] 108% | [5] 83.6% | [6] 117% | [7] 120% | [8] 105%

Cc1cn(-c2cc(C(=O)Nc3cccc(C#Cc4cccc5[nH]nc(N)c45)c3)cc(C(F)(F)F)c2)cn1
inactive: [1] 54.2% | [2] 43.2% | [3] 41.7% | [4] 43.1% | [5] 64.8% | [6] 23.3% | [7] 62.8% | [8] 64.6%

COc1cc2nc(-c3ccc(C(F)(F)F)cc3)cc(OCCN3CCC(O)CC3)c2cc1OC
inactive: [1] 74.9% | [2] 52.3% | [3] 94.4% | [4] 91.8% | [5] 93.1% | [6] 55.3% | [7] 77.9% | [8] 86.8%
